The source of these data is PubChem BioAssay AID1645870 (National Center for Advancing Translational Sciences (NCATS), 2021).

Molecules are shown by their SMILES. “And” between values parts separate entries of the source, which are not always exact repeats. Equal entries are not always repeated. Hit rate of the full screen: of about 59,000 compounds, about 1,500 (2.5%) were called active. Another 10% or so got no clear call; they are omitted. Calls come from the whole dose curve; as a rule, active = well fitted inhibition curve with a large enough effect; inconclusive = small, poorly fitted or top-dose-only effect; inactive = flat fitted curve, though single readings scatter. Many of the other results were omitted from the sample, so actives are more common in it than they were. The source holds several records for some structures; these can differ, active in one and inactive in another.
Potency is the fitted concentration of half-maximal effect.

Sequence of N-terminal Xaa-Pro-Lys N-methyltransferase 1 (Homo sapiens) (Q9BV86 whole entry, looked up): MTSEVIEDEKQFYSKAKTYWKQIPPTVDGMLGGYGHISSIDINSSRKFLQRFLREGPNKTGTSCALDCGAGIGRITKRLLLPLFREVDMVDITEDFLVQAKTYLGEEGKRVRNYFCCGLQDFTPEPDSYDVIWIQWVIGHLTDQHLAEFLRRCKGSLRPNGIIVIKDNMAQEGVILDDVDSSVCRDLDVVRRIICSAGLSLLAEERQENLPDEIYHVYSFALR

This assay has as its target N-terminal Xaa-Pro-Lys N-methyltransferase 1 (Homo sapiens) (UniProt Q9BV86). In words: Primary qHTS for Inhibitors of N-terminal methyltransferase 1 (NTMT1): MTaseGlo Assay. Note: nearly all actives have a fitted effect of over 65% in size. The note with it: NTMT1 MTase-Glo SAH luminescence, purified enzyme; series mostly up to 114 µM; activity change, negative = inhibition: at the top concentration. The source says:
Assay Submitter (PI): Rong Huang Ph.D.
Purdue University, West Lafayette, IN 47907
The N-terminal methytransferase 1 is the first methyltransferase that methylates protein alpha-N-amines and plays an important role in regulating cell mitosis, chromatin interactions and DNA repair. It is observed to be over-expressed in various cancer patient tissues like malignant melanoma and colorectal cancer tissues. Knockdown of NTMT1 in cancer cells causes cell mitotic defects and enhances sensitivity to DNA damaging chemotherapeutics. […] These critical cellular processes in which NTMT1 is implicated, coupled with emerging links to cellular dysfunction, strengthen the inference that NTMT1 is a compelling novel anticancer target. Progress have been made in understanding the molecular properties of NTMT1 and the biological consequences of protein alpha-N-terminal methylation, but there are no specific small molecule probes available for NTMT1 to fully characterize its MTase activity. To address this unmet need, a panel of assay is created and established to enable quantitative high-throughput screening (qHTS) for novel, potent, and selective small molecule NTMT1 inhibitors. Two orthogonal qHTS that use different reagents (ThioGlo vs. MTaseGlo) are developed for primary robotic screening against the NCATS chemical library of more than 400,000 small molecules. Identified inhibitors are reacquired, validated, and further characterized.
MTaseGlo Assay is a luminescence screen that measure the activity of methyltransferases based on the reaction product S-adenosyl homocysteine (SAH). The substrate SAM is converted to SAH upon enzyme activation. MTase-Glo reagent and detection solution convert SAH to ATP and measure the light from the luciferase reaction.
Materials: NTMT1 enzyme, substrate SPKRIA, control peptide RCC1-6 is provided by the Huang laboratory.
SEQUENCE No. (e.g., 1, 2, 3, etc.); […] (e.g., Cells, Incubation, Reagent, etc.); VALUE; DESCRIPTION
1; Enzyme; 3 uL; Dispense enzyme mixture (final concentrations of 125 nM NTMT1 and 100 uM SAM) into Greiner 1536-well white / solid bottom assay plate (Greiner Bio One, Monroe, NC).
2; Compounds; 23 nL; Compounds and controls were transferred via a Kalypsys Pin Tool (Wako USA) equipped with a 1536-slotted pin array (Wako Automation, Richmond, VA)
3; Incubation; 15 min; Incubate at room temperature
4; Substrate; 1 uL; Dispense 1 uL of substrate at final concentration of 1 uM. Buffer solution was dispensed in control wells. The assay plate was covered with metal lids.
5; Incubation; 30 min; Incubate at room temperature, protected from lights.
6; Reagent; 1 uL; Dispensed 5x MTase-Glo detection reagent (R) into the assay plate. The plate was covered with metal lids.
7; Incubation; 30 min; Incubate the assay plates at room temperature in the dark to allow for SAH to be converted to ADP.
8; Reagent; 5 uL; Dispense 5 uL of 1x MTase-Glo Detection Solution (R) to allow for ADP to be converted to ATP which was then detected with a luciferase reaction.
9; Centrifuge; 15 sec; Centrifuge the assay plate for 15 seconds at 1000 RPM.
10; Incubation; 30 min; Assay plates were incubation at room temperature in the dark.
11; Detection; Luminescence; Plates were read on ViewLux detector (PerkinElmer). Data were normalized to no-enzyme (0% activity) and no-inhibitor (DMSO; 100%) controls, and the resulting percent inhibition data were fitted to a 4-parameter Hill equation using GraphPad Prism.
(In general: qHTS replaces the single test concentration by a dilution series.)
For `Cc1cc(C)n2ncc(C(=O)N3CCCC3)c2n1`, the “activity change, negative = inhibition” value was 15.8% (inactive).
As to `NNc1nnc(NN)c2ccccc12`, the Potency was 22.4 µM (active).
On to `O=C(Nc1ccc(Cl)c(Cl)c1)Nc1nnc(N2CCNCC2)s1`, for which the Potency was 50.1 µM (active).
As to `N#Cc1ccc(NC(=O)Nc2nnc(-c3ccncc3)s2)c(Cl)c1`, the “activity change, negative = inhibition” value is 1.48% (inactive).
Take `Cc1ccc(C(=O)Nc2cccc(C(F)(F)F)c2)cc1Nc1nc(-c2cccnc2)nc2c1cnn2C`: the Potency entry was “inactive and 21.5 µM (active)”.
For the compound `Cc1nn2c(=O)cc(COC(=O)c3cccc(NC(=O)COc4ccccc4Cl)c3)nc2s1`, the “activity change, negative = inhibition” value was -5.59% (inactive).
Regarding `N#CSc1cc(SC#N)c(N)nc1N`, the Potency is 7.8 µM (active).
With `CC(C)=CCC[C@](C)(O[C@@H]1O[C@H](CO[C@@H]2O[C@H](CO)[C@@H](O)[C@H](O)[C@H]2O)[C@@H](O)[C@H](O)[C@H]1O)[C@H]1CC[C@]2(C)[C@@H]1[C@H](O)C[C@@H]1[C@@]3(C)CC[C@H](O[C@@H]4O[C@H](CO)[C@@H](O)[C@H](O)[C@H]4O[C@@H]4O[C@H](CO)[C@@H](O)[C@H](O)[C@H]4O)C(C)(C)[C@@H]3CC[C@]12C`, the “activity change, negative = inhibition” value was -4.41% [at 57.5 µM] (inactive).
The same measure, in the same setting: the same measure for `COc1ccc(C2Nc3ccccc3C(=O)N2Cc2ccco2)cc1COc1cccc(NC(C)=O)c1` (stereo not given): -15% (inactive); for `CNc1oc(-c2cccc(Cl)c2Cl)nc1C#N`: -4.37% (inactive).
Regarding `CC(C)(c1ccc(OCC(O)CO)cc1)c1ccc(OCC(O)CCl)cc1` (stereo not given), the “activity change, negative = inhibition” value was 4.02% (inactive).
Same read-out and setting: the figure for `CCOc1cc(C(C)(C)C)ccc1C1=N[C@@](C)(c2ccc(Cl)cc2)[C@@](C)(c2ccc(Cl)cc2)N1C(=O)N1CCN(CC(=O)N2CCOCC2)CC1` is 23.9% [at 57.5 µM] (inactive); for `Cc1cc(NC(=O)Nc2nnc(-c3ccncc3)s2)ccc1Cl` it is -28.9% (inactive); for `COc1cccc(C(=O)NC2CCN(C#N)CC2)c1` it is 12.7% (inactive).
Same read-out and setting: the figure for `Cc1c(Cl)cccc1NC(=O)N1CCN(C(=O)c2nsc3ccccc23)CC1` is 4.51% (inactive).
Still for that read-out and setting: the figure for `COc1ccc(C2Nc3cccc(OC)c3C(=O)N2Cc2ccccc2)cc1COc1ccc(NC(C)=O)cc1` (stereo not given) is 15.3% (inactive).
`NC(=O)C1CCN(c2nc(-c3cccc(F)c3)cs2)CC1`: the “activity change, negative = inhibition” value was -0.0933% (inactive).
For the compound `O=S(=O)(NCCCCCCNS(=O)(=O)c1c(F)cccc1F)c1ccc2c(c1)OCCO2`, the “activity change, negative = inhibition” value is 8.56% (inactive).
Still for that read-out and setting: the same measure for `O=C(CSc1ncc(CO)n1Cc1ccc(F)cc1)NCc1ccco1`: -0.0712% (inactive); for `Cc1ccc2nc3sc(C(=O)NCCc4cccnc4)cc3cc2c1`: 1.58% [at 57.5 µM] (inactive).
On to `O=C(CNC(=O)c1ccc(Cl)cc1Cl)OC(C(=O)Nc1cc(C(F)(F)F)ccc1Cl)c1ccccc1` (stereo not given), for which the “activity change, negative = inhibition” value is 14.1% (inactive).
Same read-out and setting: the same measure for `CC(C)c1ccccc1-c1nc(NCc2ccc(-c3cccnc3)cc2)c2occc2n1`: 6.29% (inactive).
For `Cc1ccc(C(=O)Nc2ccc(S(=O)(=O)Nc3nccs3)cc2)cc1C`, the “activity change, negative = inhibition” value was -14.7% (inactive).
`CS(=O)(=O)c1ccc(C(=O)OCC(=O)N2CCC(c3ccccc3)CC2)cc1[N+](=O)[O-]`: the “activity change, negative = inhibition” value was 12.1% (inactive).
Still for that read-out and setting: the same measure for `[O-][n+]1onc(-c2ccccc2)c1CO`: -13.1% (inactive); for `Fc1cc(Nc2nc(-c3ccncc3)nc3ccccc23)ccc1-c1ccc(F)c(F)c1F`: -0.911% (inactive).
The same measure, in the same setting: the same measure for `Nc1ccc(C(=O)Nc2ccccc2N)cc1`: -9.88% [at 57.5 µM] (inactive).
Take `CCN(CC)CCNc1ncnc2c1cnn2-c1cc(Cl)ccc1C`: the “activity change, negative = inhibition” value is -7.62% (inactive).
On to `CC(=O)c1cccc(-c2ccc(-c3nc4ccccc4c(=O)[nH]3)o2)c1`, for which the “activity change, negative = inhibition” value was -12.8% (inactive).
As for `O=C1CC(c2c[nH]c3ccc(F)cc23)C(=O)N1` (stereo not given), the “activity change, negative = inhibition” value is 7.14% (inactive).
The same measure, in the same setting: the same measure for `N#Cc1nc(Nc2cccc(Cl)c2)nc(NC2CCCC2)n1`: -4.66% (inactive).
In the case of `CC(=O)Oc1ccccc1C(=O)Nc1ncc([N+](=O)[O-])s1`, the Potency was 25.1 µM (active).
Consider `COc1ccccc1-c1c[nH]c2ncc(-c3cncc(C(=O)N(C)C)c3)cc12`, for which the Potency is 39.8 µM (active).
`COc1ccc(-c2nc3c(c(SCC(=O)Nc4ccc(C(=O)O)cc4)n2)Cc2ccccc2O3)cc1`: the Potency was 11.2 µM (active).
Turning to `CC(C)(C)NS(=O)(=O)c1cccc(Nc2nn3c(=O)c4ccccc4nc3s2)c1`, the “activity change, negative = inhibition” value was -9.01% [at 57.5 µM] (inactive).
For `CCN(CCCNC(=O)Cn1ncc2c3ccccc3n(C)c2c1=O)Cc1ccccc1`, the “activity change, negative = inhibition” value was 4.28% (inactive).
Consider `Cc1cc2c(s1)c1cnn(Cc3c(F)cccc3Cl)c(=O)c1n2C`, for which the “activity change, negative = inhibition” value is 12.9% (inactive).
Regarding `CCCN(CCC)CCCNC(=O)Cn1ncc2c3ccccc3n(Cc3ccccc3)c2c1=O`, the “activity change, negative = inhibition” value was -15.4% (inactive).
Still for that read-out and setting: the same measure for `O=C(OCC#CCSc1nnc(-c2ccco2)o1)c1ccc(F)cc1`: -0.0729% (inactive).
`O=C(Cc1ccc(Cl)c(Cl)c1)Nc1ccc([S+](=O)([O-])Nc2cccc([N+](=O)[O-])c2)cc1`: the “activity change, negative = inhibition” value was 5.18% (inactive).
Still for that read-out and setting: the same measure for `Cc1ccc(-c2ccc(=O)n(CCNC(C)c3ccco3)n2)cc1` (stereo not given): -3.03% (inactive); for `COc1ccc(C2Nc3ccccc3C(=O)N2Cc2ccc(Cl)cc2)cc1COc1ccc(NC(C)=O)cc1` (stereo not given): 32.5% (inactive); for `Cc1noc(C)c1-c1ccc2ncnc(NCc3ccc(F)c(F)c3)c2c1`: -0.636% (inactive).
Still for that read-out and setting: the same measure for `COc1cccc(C2c3c(ncn(-c4cccc(Br)c4)c3=N)Oc3ccc4ccccc4c32)c1` (stereo not given): 6.03% (inactive); for `Cc1cn([C@H]2C[C@H](N[S+](=O)([O-])Cc3ccc(Cl)cc3)[C@@H](CO)O2)c(=O)[nH]c1=O`: 1.89% (inactive).
